Our source for the inhibition values is ChEMBL document CHEMBL1961873, “Compounds: GSK PKIS; Assays: Nanosyn kinase panel” (2012).

The target in assay [1] is T1, Inhibitor of nuclear factor kappa-B kinase subunit epsilon (Homo sapiens) (UniProt Q14164).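 Note: reported values are averaged percent inhibition figures against human IKKε.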
T1 sequence (whole entry): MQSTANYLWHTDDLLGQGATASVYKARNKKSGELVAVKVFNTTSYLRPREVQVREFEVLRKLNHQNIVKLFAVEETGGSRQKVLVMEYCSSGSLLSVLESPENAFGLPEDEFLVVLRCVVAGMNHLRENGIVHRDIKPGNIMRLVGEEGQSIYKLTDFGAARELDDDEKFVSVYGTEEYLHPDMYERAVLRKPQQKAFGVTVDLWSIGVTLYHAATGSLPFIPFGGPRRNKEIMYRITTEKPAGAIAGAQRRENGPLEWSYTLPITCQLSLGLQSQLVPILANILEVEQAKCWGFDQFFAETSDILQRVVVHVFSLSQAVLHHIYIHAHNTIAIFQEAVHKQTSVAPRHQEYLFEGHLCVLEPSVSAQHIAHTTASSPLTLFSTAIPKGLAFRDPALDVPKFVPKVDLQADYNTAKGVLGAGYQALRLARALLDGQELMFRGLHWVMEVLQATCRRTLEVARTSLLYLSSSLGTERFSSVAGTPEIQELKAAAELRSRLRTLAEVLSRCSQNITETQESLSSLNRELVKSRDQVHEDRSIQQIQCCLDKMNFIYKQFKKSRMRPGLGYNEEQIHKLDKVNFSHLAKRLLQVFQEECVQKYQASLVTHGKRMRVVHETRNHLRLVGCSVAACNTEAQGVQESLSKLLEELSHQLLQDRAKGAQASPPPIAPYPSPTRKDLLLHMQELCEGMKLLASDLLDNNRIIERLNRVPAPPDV
The following applies: at 1 µM.

Assay [2] deals with T2, Serine/threonine-protein kinase Nek1 (Homo sapiens) (UniProt Q96PY6).
T2 sequence (whole entry): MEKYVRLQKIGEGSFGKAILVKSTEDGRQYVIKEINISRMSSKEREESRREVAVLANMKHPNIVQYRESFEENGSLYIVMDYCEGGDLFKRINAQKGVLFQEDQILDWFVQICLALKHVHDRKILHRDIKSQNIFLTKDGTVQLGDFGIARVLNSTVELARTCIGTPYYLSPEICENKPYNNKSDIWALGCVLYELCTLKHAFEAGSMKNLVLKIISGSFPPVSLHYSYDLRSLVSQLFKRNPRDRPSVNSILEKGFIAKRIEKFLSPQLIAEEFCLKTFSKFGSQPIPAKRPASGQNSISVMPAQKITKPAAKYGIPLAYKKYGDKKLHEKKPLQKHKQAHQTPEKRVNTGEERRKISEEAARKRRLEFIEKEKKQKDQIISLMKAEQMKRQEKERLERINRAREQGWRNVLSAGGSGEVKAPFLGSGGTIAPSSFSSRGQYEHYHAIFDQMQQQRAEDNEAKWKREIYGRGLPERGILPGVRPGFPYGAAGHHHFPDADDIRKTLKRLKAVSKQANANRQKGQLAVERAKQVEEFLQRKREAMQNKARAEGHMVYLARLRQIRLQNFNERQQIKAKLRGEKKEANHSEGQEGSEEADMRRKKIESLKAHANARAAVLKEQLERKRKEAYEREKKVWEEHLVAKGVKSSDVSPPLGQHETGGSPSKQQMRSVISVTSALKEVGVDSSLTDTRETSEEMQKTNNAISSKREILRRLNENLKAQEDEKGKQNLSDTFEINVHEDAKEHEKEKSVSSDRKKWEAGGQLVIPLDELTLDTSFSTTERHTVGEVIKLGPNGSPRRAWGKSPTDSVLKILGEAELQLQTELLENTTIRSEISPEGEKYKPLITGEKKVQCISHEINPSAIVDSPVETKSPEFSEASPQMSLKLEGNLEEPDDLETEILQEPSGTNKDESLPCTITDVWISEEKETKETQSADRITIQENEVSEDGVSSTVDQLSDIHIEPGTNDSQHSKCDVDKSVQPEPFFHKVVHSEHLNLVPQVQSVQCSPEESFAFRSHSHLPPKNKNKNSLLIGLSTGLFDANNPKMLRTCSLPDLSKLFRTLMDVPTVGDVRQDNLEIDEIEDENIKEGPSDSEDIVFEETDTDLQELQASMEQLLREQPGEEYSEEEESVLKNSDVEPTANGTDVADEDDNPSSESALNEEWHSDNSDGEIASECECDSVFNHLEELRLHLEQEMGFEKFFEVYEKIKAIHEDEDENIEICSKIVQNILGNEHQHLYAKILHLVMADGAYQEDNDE
As to conditions: at 0.1 µM.

The target of assay [3] is T2, Serine/threonine-protein kinase Nek1 (Homo sapiens). As to conditions: at 1 µM.
For assay [4], the target named is T3, Serine/threonine-protein kinase Nek2 (Homo sapiens) (UniProt P51955).
T3 sequence (whole entry): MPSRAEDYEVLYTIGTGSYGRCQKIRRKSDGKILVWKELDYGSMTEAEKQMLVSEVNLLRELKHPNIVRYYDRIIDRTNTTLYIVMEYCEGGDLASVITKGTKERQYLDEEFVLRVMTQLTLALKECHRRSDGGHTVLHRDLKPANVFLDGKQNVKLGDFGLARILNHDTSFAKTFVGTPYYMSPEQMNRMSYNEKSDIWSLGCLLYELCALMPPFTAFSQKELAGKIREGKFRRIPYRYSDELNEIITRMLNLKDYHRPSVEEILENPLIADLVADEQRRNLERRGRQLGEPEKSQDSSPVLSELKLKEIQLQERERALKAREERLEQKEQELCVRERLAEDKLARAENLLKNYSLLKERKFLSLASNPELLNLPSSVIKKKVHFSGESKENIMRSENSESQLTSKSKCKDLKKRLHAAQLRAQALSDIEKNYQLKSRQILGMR
As to conditions: at 0.1 µM.

Assay [5] deals with T3, Serine/threonine-protein kinase Nek2 (Homo sapiens). The following applies: at 1 µM.
The target in assay [6] is Serine/threonine-protein kinase Nek6 (Homo sapiens) (UniProt Q9HC98). The following applies: at 0.1 µM.
For assay [7] the target is unchanged. As to conditions: at 1 µM.
The target in assay [8] is Serine/threonine-protein kinase Nek7 (Homo sapiens) (UniProt Q8TDX7). As to conditions: at 0.1 µM.
For assay [9] the target is unchanged. The following applies: at 1 µM.
For assay [10], the target named is T4, Serine/threonine-protein kinase Nek9 (Homo sapiens) (UniProt Q8TD19).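 Note: reported value is the mean percent inhibition of NEK9.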
T4 sequence (whole entry): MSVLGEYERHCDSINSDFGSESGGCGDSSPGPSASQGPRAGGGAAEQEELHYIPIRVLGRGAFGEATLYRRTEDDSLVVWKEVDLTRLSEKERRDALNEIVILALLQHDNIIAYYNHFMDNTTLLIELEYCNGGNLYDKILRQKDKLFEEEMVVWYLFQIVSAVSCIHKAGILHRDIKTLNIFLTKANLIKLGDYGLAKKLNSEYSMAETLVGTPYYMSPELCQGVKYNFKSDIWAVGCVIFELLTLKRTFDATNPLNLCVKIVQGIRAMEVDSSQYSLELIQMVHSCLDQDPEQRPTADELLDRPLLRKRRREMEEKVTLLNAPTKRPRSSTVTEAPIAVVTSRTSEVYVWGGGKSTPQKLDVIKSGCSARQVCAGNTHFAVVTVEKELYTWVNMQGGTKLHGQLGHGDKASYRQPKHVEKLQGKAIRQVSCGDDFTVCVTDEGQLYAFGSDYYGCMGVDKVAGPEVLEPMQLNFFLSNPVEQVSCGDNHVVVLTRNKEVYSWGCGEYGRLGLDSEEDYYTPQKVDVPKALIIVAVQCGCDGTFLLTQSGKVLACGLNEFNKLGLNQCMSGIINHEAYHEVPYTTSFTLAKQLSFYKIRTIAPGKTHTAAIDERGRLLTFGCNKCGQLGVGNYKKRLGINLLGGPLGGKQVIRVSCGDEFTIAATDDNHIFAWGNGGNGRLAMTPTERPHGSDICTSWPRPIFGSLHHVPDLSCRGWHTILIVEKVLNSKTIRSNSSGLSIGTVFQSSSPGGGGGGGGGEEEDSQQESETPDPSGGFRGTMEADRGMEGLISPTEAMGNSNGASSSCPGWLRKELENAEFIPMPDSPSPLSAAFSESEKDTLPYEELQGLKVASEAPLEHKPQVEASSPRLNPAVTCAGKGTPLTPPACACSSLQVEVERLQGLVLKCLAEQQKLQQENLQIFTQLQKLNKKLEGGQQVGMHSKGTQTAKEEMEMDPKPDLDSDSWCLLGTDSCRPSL
The following applies: at 0.1 µM.

Sequence of Serine/threonine-protein kinase Nek7 (Homo sapiens) (Q8TDX7 whole entry, looked up): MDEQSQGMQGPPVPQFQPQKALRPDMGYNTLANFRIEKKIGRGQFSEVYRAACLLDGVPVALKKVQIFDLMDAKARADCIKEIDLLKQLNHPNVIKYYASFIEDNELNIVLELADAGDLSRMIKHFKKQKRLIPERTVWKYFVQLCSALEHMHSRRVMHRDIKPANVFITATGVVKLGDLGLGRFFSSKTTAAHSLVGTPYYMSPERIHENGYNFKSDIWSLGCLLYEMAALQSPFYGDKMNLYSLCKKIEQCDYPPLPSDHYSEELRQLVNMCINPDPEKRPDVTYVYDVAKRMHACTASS
Sequence of Serine/threonine-protein kinase Nek6 (Homo sapiens) (Q9HC98 whole entry): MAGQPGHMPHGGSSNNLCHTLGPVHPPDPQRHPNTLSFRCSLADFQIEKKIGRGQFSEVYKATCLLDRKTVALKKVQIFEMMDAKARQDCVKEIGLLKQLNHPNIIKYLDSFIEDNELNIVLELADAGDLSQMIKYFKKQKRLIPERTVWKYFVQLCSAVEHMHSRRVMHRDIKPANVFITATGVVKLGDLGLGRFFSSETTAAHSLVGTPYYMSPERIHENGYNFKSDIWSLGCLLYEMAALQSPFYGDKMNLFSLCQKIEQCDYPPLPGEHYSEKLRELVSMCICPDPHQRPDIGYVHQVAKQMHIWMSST

Regarding `CCn1c(-c2nonc2N)nc2c(C#CC(C)(C)O)ncc(OC3CCNCC3)c21`, the inhibition was 95.8% in assay [1]; 2.28% in assay [2]; 2.37% in assay [3]; 3.31% in [4]; 2.51% in assay [5]; -0.18% in [6]. Further, the inhibition in assay [7] is 1.86%; in [8], -3.88%; in assay [9], 5.15%; in assay [10] it was 2.14%.

On to `Nc1nc(-c2cccc(Cl)c2)c(-c2ccc3ncccc3n2)s1`, for which the inhibition in assay [1] was 8.93%; in assay [2], 2.49%; in [3], 6.68%; in assay [4] it was 5.95%; in [5], 4.63%; in [6], 3.94%. For the same molecule, the inhibition in assay [7] amounted to 6.59%; in assay [8], 1.99%; in assay [9] it was 4.09%; in assay [10], 6.55%.

As for `CCCN1CCC(c2ccc(Nc3nc(Nc4cc(F)ccc4C(N)=O)c4cc[nH]c4n3)c(OC)c2)CC1`, the inhibition is 5.85% in assay [1]; 4.68% in [2]; 21.6% in [3]; 4.85% in assay [4]; 17.6% in assay [5]; 4.35% in assay [6]. Further, the inhibition was found to be 8.4% in assay [7], 7.49% in assay [8], 8.87% in [9] and 8.38% in assay [10].

Consider `Nc1nc(-c2ccc(F)cc2)c(-c2ccc3ncccc3n2)s1`, for which the inhibition in assay [1] is 7.4%; in assay [2], 2.04%; in assay [3], 36%; in assay [4] it was 4.57%; in assay [5], 6.71%; in assay [6], 2.87%. Besides, the inhibition in assay [7] was found to be 5.03%; in [8], 3.03%; in assay [9] it was 3.14%; in assay [10], 11.5%.

As for `Cc1cccc2c1NC(=O)/C2=N\Nc1ccc(S(N)(=O)=O)cc1`, the inhibition in assay [1] amounted to 3.85%; in assay [2] it was 1%; in [3], 3.8%; in assay [4] it was 2.64%; in assay [5], 2.64%; in assay [6], 2.04%. The inhibition was 1.65% in assay [7], 2.43% in assay [8], 2.36% in assay [9] and 4.06% in assay [10].

Take `CNC(=O)c1cccc(C#Cc2cncnc2Nc2ccc(OCc3cccc(F)c3)c(Cl)c2)c1`: the inhibition was 1.01% in assay [1]; -0.52% in assay [2]; -1.06% in [3]; 0.09% in assay [4]; -0.96% in assay [5]; 1.08% in assay [6]. The inhibition in [7] was 1.68%; in assay [8], 0.01%; in [9] it was 0.48%; in [10], 0.64%.

Turning to `CCn1cc(-c2ccnc3[nH]ccc23)c(-c2cccc(NC(=O)Nc3ccc(OCc4ccccc4)cc3)c2)n1`, the inhibition is 3.46% in assay [1]; 1.35% in [2]; 0.82% in assay [3]; 0.4% in assay [4]; -1.01% in [5]; -0.55% in assay [6]. Also, the inhibition in assay [7] was -0.07%; in assay [8] it was -1.04%; in assay [9], -5.21%; in assay [10], 3.07%.

In the case of `N#Cc1c(NC(=O)c2ccc(F)cc2)sc2c1CCCC2`, the inhibition was 3.72% in assay [1]; 9.69% in assay [2]; 3.09% in [3]; 2.18% in assay [4]; 1.31% in [5]; 2.27% in assay [6]. In addition, the inhibition in assay [7] amounted to 2.25%; in [8], 2.7%; in [9] it was 2.46%; in assay [10], 3.12%.

As for `CCN1CCC(CC(=O)Nc2n[nH]c3nnc(-c4cccc(F)c4F)cc23)CC1`, the inhibition in [1] stood at 4.56%; in [2], 1.55%; in assay [3], 1.21%; in assay [4] it was 2.78%; in assay [5], 1.49%; in assay [6], 2.04%. Also, the inhibition in assay [7] worked out at 2.93%; in [8], 2.55%; in [9] it was 1.27%; in assay [10], 0.14%.
